The text below walks through data of ChEMBL document CHEMBL4513139, “CO-ADD screening of University of Strathclyde (UK) compounds”.

One may read the Inhibition as the drop in the measured response relative to a control, in per cent.

Assay [1] has as its system Klebsiella pneumoniae. The note with it: Concentration 32 ug.mL-1; ASSAY_TEST Inhibition of Bacterial Growth; detection method Absorption (OD600); MEDIA CAMHB; plate type 384well; NBS; CORNING #3640; time 18 hr.
The subject of assay [2] is Candida albicans. The note with it: 32 ug/mL.
Assay [3] has as its system Cryptococcus neoformans. The note with it: Concentration 32 ug.mL-1; ASSAY_TEST Inhibition of Fungal Growth; detection method Resazurin; Absorption (OD600-OD570); plate type 384well; NBS; CORNING #3640. In general terms: The colour change of resazurin is a common sign of viable cells or microbes.

Results with a measured potency or affinity are listed apart.

Turning to `CC(=O)N(C(C)=O)c1cc(C(=O)Nc2cc(C(=O)NCCC(=N)N)n(C)c2)n(C)c1.O=C(O)C(F)(F)F`, the Inhibition in assay [1] was 5.82%; in assay [2] it was 3.85%; in assay [3], 87.54%.

As to `CC(C)c1sc(N)nc1C(=O)Nc1cc(C(=O)Nc2cc(C(=O)NCCN3CCOCC3)n(C)c2)n(C)c1.O=C(O)C(F)(F)F`, the Inhibition in assay [1] was -2.63%; in assay [2], 3.25%; in assay [3] it was -112.04%.

Take `Cc1ncc(CO)c(N)n1`: the results for the Inhibition in assay [1], in assay [2] and in assay [3] were -2.19%, -0.12% and -45.32%, respectively.

Turning to `Cc1ncc(Cn2cc(CCCCO)nn2)c(N)n1`, the results for the Inhibition in assay [1], in assay [2] and in assay [3] were 1.98%, 2.99% and -60.21%, respectively.

In the case of `CC(C)CCc1sc(NC(=O)c2cc(NC(=O)c3cc(NC(=O)CCC(=O)O)cn3C)cn2C)nc1C(=O)NCCCN(C)C.O=C(O)C(F)(F)F`, the Inhibition in assay [1] is 2.15%; in assay [2], 2.8%; in assay [3], -103.67%.

Regarding `Cn1cc(NC(=O)c2cc(NC(=O)c3ccc(/C=C/c4cccc(F)c4)cc3)cn2C)cc1C(=O)NCCN1CCOCC1.O=C(O)C(F)(F)F`, the values for the Inhibition in assay [1] and in assay [2] were -2.66% and 24.2%, respectively.

Take `Cn1cc(NC(=O)c2cc(NC(=O)CCC(=O)O)cn2C)cc1C(=O)NCCN1CCOCC1.O=C(O)C(F)(F)F`: the results for the Inhibition in assay [1], in assay [2] and in assay [3] were 14.45%, 1.67% and -38.65%, respectively.

Take `CC(C)n1cc(NC(=O)c2cc(NC(=O)c3cc(NC=O)cn3C(C)C)cn2C)cc1C(=O)NCCCN(C)C.O=C(O)C(F)(F)F`: the Inhibition in assay [1] was 2.64%; in assay [2] it was -1.38%; in assay [3] it was -103.79%.

In the case of `COc1cccc(C(=N)Nc2cc(C(=O)Nc3cc(C(=O)Nc4cc(C(=O)NCCCN5CCOCC5)n(C)c4)n(C)c3)n(C)c2)c1.O=C(O)C(F)(F)F.O=C(O)C(F)(F)F`, the Inhibition in assay [1] is 14.25%; in assay [2], 1.73%; in assay [3] it was -103.93%.

In the case of `COCCOC1CCN(C(=O)c2cc(NC(=O)c3cc(NC(=O)c4ccc(/C=C/c5cnc6ccccc6c5)cc4)cn3C)cn2C)CC1`, the Inhibition came to 10.84% in assay [1], 3.83% in assay [2] and 112.33% in assay [3].

Consider `COc1cccc(C(=N)Nc2cc(C(=O)Nc3cc(C(=O)Nc4cn(CCCN(C)C)cn4)n(C)c3)n(C)c2)c1.O=C(O)C(F)(F)F.O=C(O)C(F)(F)F`, for which the Inhibition in assay [1] was 25.01%; in assay [2], 0.2%; in assay [3] it was -90.24%.

Take `CCOC(=O)c1cc(NC(=O)c2cc(NC(=O)c3sc(N)nc3C(F)(F)F)cn2C)cn1C`: the Inhibition in assay [1] was 7.86%; in assay [2] it was 4.58%; in assay [3], -88.19%.

In the case of `CC(C)c1sc(N)nc1C(=O)Nc1cc(C(=O)NCCN2CCOCC2)n(C)c1.O=C(O)C(F)(F)F`, the Inhibition in assay [1] was 8.18%; in assay [2], 3.26%; in assay [3], -97.94%.

Consider `CN(C)CCCNC(=O)c1cc(NC(=O)c2cc(NC(=O)c3cc(NC(=N)N)cn3C)cn2C)cn1C.O=C(O)C(F)(F)F.O=C(O)C(F)(F)F`, for which the values for the Inhibition in assay [1], in assay [2] and in assay [3] were 7.81%, 2.03% and -105.56%, respectively.

Regarding `CN(C)CCCNC(=O)c1cc(NC(=O)c2cc(NC(=O)CCC(=O)O)cn2C)cn1C.O=C(O)C(F)(F)F`, the results for the Inhibition in assay [1], in assay [2] and in assay [3] were 6.24%, 0.85% and -54.8%, respectively.

For the molecule `CC(C)c1sc(NC(=O)c2cc(NC(=O)c3cc(NC(=O)c4cnc(Cl)c(Cl)c4)cn3C)cn2C)nc1C(=O)NCCCN(C)C.O=C(O)C(F)(F)F`, the Inhibition in assay [1] was -2.83%; in assay [2], 7.37%; in assay [3], 12.34%.

Regarding `COc1ccc(/C=C(/C(=O)Nc2cc(C(=O)Nc3cc(C(=O)NCCCN(C)C)n(C)c3)n(C)c2)c2ccc(OC)cc2)cc1.O=C(O)C(F)(F)F`, the Inhibition was 4.2% in assay [1], 1.83% in assay [2] and -5.3% in assay [3].

For `Cc1ccc(S(=O)(=O)NCCc2cn(Cc3cnc(C)nc3N)nn2)cc1`, the Inhibition in assay [1] was 1.07%; in assay [2], 3.05%; in assay [3], -48.53%.

With `CN(C)CCCNC(=O)c1cc(NC(=O)c2cc(NC(=O)c3ccc(C(=O)O)cc3)cn2C)cn1C.O=C(O)C(F)(F)F`, the Inhibition was 8.35% in assay [1], 15.6% in assay [2] and -106.52% in assay [3].

As for `CN(C)CCCNC(=O)c1cc(NC(=O)c2cc(NC(=O)c3cc(NC(=N)c4ccccc4)cn3C)cn2C)cn1C.O=C(O)C(F)(F)F.O=C(O)C(F)(F)F`, the Inhibition in assay [1] was 1.31%; in assay [2] it was 0.01%; in assay [3], -106.51%.

Take `Cc1ncc(Cn2cc(CO)nn2)c(N)n1`: the Inhibition was -6.43% in assay [1], 1.92% in assay [2] and -37.01% in assay [3].

Turning to `Cc1ncc(Cn2cc(CCCN)nn2)c(N)n1.Cl`, the Inhibition in assay [1] was -8.29%; in assay [2] it was 3.42%; in assay [3], -41.75%.

Turning to `CC(C)CCc1sc(NC(=O)c2cc(NC(=O)c3ccc(/C=C/c4cc5ccccc5nc4On4nnc5ccccc54)cc3)cn2C)nc1C(=O)NCCN1CCOCC1.O=C(O)C(F)(F)F`, the values for the Inhibition in assay [1], in assay [2] and in assay [3] were -11.86%, 12.3% and 0.39%, respectively.

Consider `CCOC(=O)c1cc(NC(=O)c2cc(NC(=O)c3nc(N)sc3C(C)C)cn2C)cn1C`, for which the Inhibition is 11.43% in assay [1], 4.33% in assay [2] and -54.98% in assay [3].

With `Cc1ncc(CNc2ccc(Cl)cc2)c(N)n1`, the Inhibition is 5.04% in assay [1], -0.54% in assay [2] and -54.67% in assay [3].

With `Cc1ncc(CNc2ccc(C(C)(C)C)cc2)c(N)n1`, the Inhibition in assay [1] was 2.67%; in assay [2], -0.83%; in assay [3], -46.61%.
